biological target: Shiga toxin 2 (Escherichia coli O157:H7) (UniProt P09385+P09386); assay: E. coli 0.157:H7 Shiga Toxin SOP - stx2 screening assay; assay type: functional; set-up: scale not given: direction of the effect not stated beside the values; conditions: 30 µM

| SMILES | Percent Effect [%] |
| --- | --- |
| O=C(CCC1CCCO1)NCc1ccnc(-n2cccn2)c1 (stereo not given) | 21.6 |
| Cc1ccc(CC(=O)NC(C)C(=O)N2CCS(=O)(=O)CC2)cc1 (stereo not given) | 1.85 |
| CCOc1ccc(-c2ccnc(CC)n2)cc1C(=O)O | 0.242 |
| Cn1c(C(F)(F)F)nn(CCNC(=O)c2cnc3ccccc3n2)c1=O | -21.4 |
| Cc1ccc(N2CCC3(CCCN(C(=O)c4cccnc4)C3)C2)nn1 (stereo not given) | -11 |
| CSCC(=O)N1CCCC(n2ccnc2C(C)C)C1 (stereo not given) | 28.1 |
| Cn1nccc1C(=O)N1CCOC(Cc2cccnc2)C1 (stereo not given) | -23.7 |
| O=C(c1cccc(Cl)c1)N1CC[C@H]2[C@H]1CCN2CC1CCOCC1 | -25.2 |
| CN(C(=O)c1ccccn1)c1nc2c(s1)CCc1c-2cnn1C | -76.1 |
| Cn1cc(-c2csc(N3CCOCC3)n2)cn1 | -13 |
| Cc1cc(C)n(CC2CCCN2C(=O)c2c[nH]c3ncccc23)n1 (stereo not given) | 26.8 |
| Cc1nc(CCNC(=O)NC2CCN(c3ncccn3)CC2)cs1 | -10 |
| O[C@H]1[C@H](n2cc(-c3ccccc3)nn2)c2ccccc2C12CCNCC2 | -10.9 |
| CCCNC(=O)c1cc2c(nc1O)CCC(C)C2 (stereo not given) | -21.4 |
| COCCN1CC[C@H](O)[C@@H]1Cc1ccccc1 | -34.6 |
| COC(=O)Cn1cccc(S(=O)(=O)N2CCC(C)CC2)c1=O | -36.3 |
| Cc1ccc(N2CCCN(C(=O)CC3CCCO3)CC2)nn1 (stereo not given) | 18.1 |
| CCS(=O)(=O)N(C)c1ccc(C(=O)N2CCCC(C)C2)cc1 (stereo not given) | -3.21 |
| CN(C)C(C)(C)CNC(=O)C(C)(C)c1ccccc1F | 13.2 |
| CCc1nccn1C1CCCN(C(=O)Cc2n[nH]c3ccccc23)C1 (stereo not given) | 13.1 |

| SMILES | Percent Effect [%] |
| --- | --- |
| N#Cc1ccc(CNCC(C(=O)N2CCOCC2)c2ccccc2)cc1 (stereo not given) | -26 |
| CCCNC(=O)COc1ccc(C)cn1 | -36.7 |
| CC(C)NC(=O)C(c1ccccc1)N1CCn2c(nnc2C2CC2)C1 (stereo not given) | 13 |
| CN1CCOC(CNCCc2ccccn2)C1 (stereo not given) | -10.7 |
| NC(=O)Cc1ccc(NC(=O)C2CCOCC2)cc1 | 20.8 |
| CCN(C)c1ncnc2c1CCN(Cc1ccc(OC)cc1)CC2 | 4.46 |
| CC(C)c1nccn1C1CCCN(C(=O)c2ccc3c(c2)OCO3)C1 (stereo not given) | 10.5 |
| O=C1CCC2(CCN(Cc3ccc(F)cc3)CC2)N1Cc1ccccc1 | 6.77 |
| Cc1ncoc1C(=O)N1CCn2c(COCC3CC3)cnc2C1C (stereo not given) | -10.6 |
| Fc1cccc(-c2nc(CN3CCOC(Cn4cccn4)C3)co2)c1 (stereo not given) | 24.3 |
| Cc1cc(CN(C)Cc2cc3c(cc2OC(F)F)OCO3)on1 | 19.4 |
| CC(C)CC(=O)N1CC[C@@H]2[C@H](CC1)N(S(C)(=O)=O)CCS2(=O)=O | -14.8 |
| Cc1cc(C)n(CCC(=O)N2CCCC(n3cncn3)C2)n1 (stereo not given) | 0.596 |
| CCS(=O)(=O)N1CCc2c(cccc2NC(=O)NCCOC)C1 | 6.78 |
| COc1ccccc1OCCN1CCC(N2CCNC2=O)CC1 | 21 |
| CCc1noc(C)c1C(=O)N(C)Cc1ncc(C)c(OC)c1C | 16.8 |
| Cn1ccnc1CN1CCC2(COCCN(Cc3ccsc3)C2)C1 (stereo not given) | -19.8 |
| NC(=O)c1ccc(CN2CCCC(N3CCCC3)C2)cc1 (stereo not given) | -4.76 |
| Cc1ccc(CN2CCCC23CCN(S(=O)(=O)c2ccccc2)C3)o1 (stereo not given) | 3.29 |
| OCCn1cc(CN2CCN(CCOCC(F)(F)F)CC2)cn1 | 27.3 |
